Data reported in PubChem BioAssay (NCI).
The panel holds about 83,000 compounds, 20% with a hit somewhere; the sample as a whole holds those more often.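 Results are percent growth after 48 hours of single-concentration exposure. 100 means growth as in untreated cells, lower positive values show inhibition; negative values down to -100 show cell death.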 Active and inactive are the calls of the source. Rule for the calls: active = growth percent below 10; inactive = the rest.

Each compound was assayed on U251 CNS (assay: NCI-60 one-dose screen, 48 h (100 = growth as untreated, 0 = no growth, -100 = all killed)). Conditions: 10 µM unless noted.
In the case of `COc1cc(-c2nn(-c3cccc(NC(=O)Nc4cc(C(F)(F)F)cc(C(F)(F)F)c4)c3)cc2-c2ccncc2)ccc1Cl`, the growth is reported as -81.7% (active).
In the case of `COc1ccc(C(=O)c2cc(OC)c3c(c2)OCO3)cc1O`, the growth is reported as 27.9% (inactive).
In the case of `CCOC(=O)NNC(=S)Nc1ccccc1`, the growth is reported as 101% (inactive).
With `N#Cc1c(-c2ccccc2)nc(SCC(=O)N2CCN(c3ccccc3)CC2)[nH]c1=O` the growth was 95.7% (inactive).
With `C=C1c2nc3ccccc3n2C=C(c2ccc(Cl)cc2)N1Cc1ccccc1` the growth was 90.9% (inactive).
In the case of `Cc1cc(C(C)(C)C)ccc1S`, the growth is reported as 109% (inactive).
`CCOC(=O)C1=C(C)NC(C)=C(C(=O)OCC)C1(C)C` was tested, and the growth was 107% (inactive).
With `COc1ccc(CNCCCN2C(=O)c3ccc4c5c(ccc(c35)C2=O)C(=O)N(CCCNCCCCNCCCN)C4=O)c(OC)c1OC` the growth was -6.34% (active).
In the case of `NNc1cccc(/C=C/c2ccccc2)cc1=O`, the growth is reported as 48.5% (inactive).
In the case of `O=C(Nc1ccncc1)C(=O)c1cn(S(=O)(=O)c2ccc(Br)cc2)c2ccccc12`, the growth is reported as 42.7% (inactive).
With `O=C(/C=C/c1cc(-c2ccc3c(c2)OCO3)n[nH]1)c1ccc2c(c1)OCO2` the growth was 75.7% (inactive).
In the case of `CCCOC(=O)n1cccc1`, the growth is reported as 107% (inactive).
For `CCN(CC)c1ccc(CNc2ccnc3ccccc23)cc1`, the growth was 52.4% (inactive).
For `COc1cccc(-c2cc3c(O)cc(C#N)cc3[nH]2)c1`, the growth was 85.3% (inactive).
`C=C(C)[C@@H]1CC[C@]2(C(=O)N3CCNCC3)CC[C@]3(C)[C@H](CC[C@@H]4[C@@]5(C)C/C(=C/c6ccncc6)C(=O)C(C)(C)[C@@H]5CC[C@]43C)[C@@H]12` was tested, and the growth was 101% (inactive).
For `Fc1ccccc1-c1nc(-c2nc3cc(Cl)c(Cl)cc3[nH]2)c2ccccn12`, the growth was 95% (inactive).
In the case of `O=[N+]([O-])c1cc(Cl)c2[nH]c3c(Cl)cc([N+](=O)[O-])cc3c2c1`, the growth is reported as -22.7% (active).
`COc1cc(-c2nn(C(=O)NS(=O)(=O)c3ccccc3)cc2-c2ccncc2)ccc1Cl` was tested, and the growth was 81.6% (inactive).
In the case of `COc1cc(NCCCCCN)c2ncccc2c1`, the growth is reported as 107% (inactive).
With `NC(=N\N=C/c1ccc(O)cc1)/C(N)=N\N=C/c1ccc(O)cc1` the growth was 72.3% (inactive).
With `Cn1c(=O)c2[nH]c(C3CC=CCC3)nc2n(C)c1=O` (stereo not drawn) the growth was 105% (inactive).
For `O=C(/C=C/c1ccccc1)c1cccc(O)c1`, the growth was 61.9% (inactive).
In the case of `C=C[C@@H]1C[C@H](O)Cc2cc(F)ccc2N1`, the growth is reported as 93.3% (inactive).
In the case of `O=C(O)Cc1cccc(=O)c(O)c1C(=O)O`, the growth is reported as 109% (inactive).
With `O=C(O)COc1ccc(-c2cssc2=S)cc1` the growth was 98.2% (inactive).
`COc1ccc(-c2cnnn2-c2nonc2-n2cccc2)cc1OC` was tested, and the growth was 56.8% (inactive).
For `O=C(O)C1CCCCN1c1nc(Cl)nc(Cl)n1` (stereo not drawn), the growth was 104% (inactive).
`CCCCN(CCCC)C(=N)c1ccnc2ccccc12` was tested, and the growth was 107% (inactive).
For `O=S(=O)(NCCNc1nccc(-c2c(-c3cccc(O)c3)nc3sccn23)n1)c1ccc(F)cc1`, the growth was 79.4% (inactive).
For `Cc1ccc(Cc2c(C=O)nc(N)[nH]c2=O)c2ccccc12`, the growth was 95.3% (inactive).
For `Cn1cnc2c(N3CCN(C(=O)OCc4ccc5c(Cl)cc(Cl)c(O)c5n4)CC3)nc(Cl)nc21`, the growth was 38.6% (inactive).
For `COc1ccc(-c2c(N)n[nH]c2-c2cc(OC)c3c(c2)OCCO3)cc1`, the growth was 77.6% (inactive).
`CCOC(=O)c1ccc2c(c1)c1c(C)c3cccnc3c(C)c1n2C` was tested, and the growth was 48.1% (inactive).
`Cc1nc2ncccc2nc1Nc1ccc(S(=O)(=O)Nc2ccccn2)cc1` was tested, and the growth was 94.4% (inactive).
`COc1ccc(C2=C(c3cc(OC)c(OC)c(OC)c3)C(=O)CC2)cc1` was tested, and the growth was 21.7% (inactive).

What follows are compounds tested on PC-3 prostate in the same assay as above. Conditions: 10 µM unless noted.
In the case of `COc1cc(-c2nn(-c3cccc(NC(=O)Nc4cc(C(F)(F)F)cc(C(F)(F)F)c4)c3)cc2-c2ccncc2)ccc1Cl`, the growth is reported as -55.2% (active).
With `COc1ccc(C(=O)c2cc(OC)c3c(c2)OCO3)cc1O` the growth was 29.4% (inactive).
In the case of `CCOC(=O)NNC(=S)Nc1ccccc1`, the growth is reported as 100% (inactive).
For `N#Cc1c(-c2ccccc2)nc(SCC(=O)N2CCN(c3ccccc3)CC2)[nH]c1=O`, the growth was 95.6% (inactive).
With `Cc1cc(C(C)(C)C)ccc1S` the growth was 85.6% (inactive).
In the case of `CCOC(=O)C1=C(C)NC(C)=C(C(=O)OCC)C1(C)C`, the growth is reported as 98.2% (inactive).
With `COc1ccc(CNCCCN2C(=O)c3ccc4c5c(ccc(c35)C2=O)C(=O)N(CCCNCCCCNCCCN)C4=O)c(OC)c1OC` the growth was 15.3% (inactive).
For `NNc1cccc(/C=C/c2ccccc2)cc1=O`, the growth was 61.3% (inactive).
`O=C(Nc1ccncc1)C(=O)c1cn(S(=O)(=O)c2ccc(Br)cc2)c2ccccc12` was tested, and the growth was 68.4% (inactive).
For `O=C(/C=C/c1cc(-c2ccc3c(c2)OCO3)n[nH]1)c1ccc2c(c1)OCO2`, the growth was 74.6% (inactive).
`CCCOC(=O)n1cccc1` was tested, and the growth was 91.6% (inactive).
For `CCN(CC)c1ccc(CNc2ccnc3ccccc23)cc1`, the growth was 42.4% (inactive).
For `COc1cccc(-c2cc3c(O)cc(C#N)cc3[nH]2)c1`, the growth was 81.8% (inactive).
With `C=C(C)[C@@H]1CC[C@]2(C(=O)N3CCNCC3)CC[C@]3(C)[C@H](CC[C@@H]4[C@@]5(C)C/C(=C/c6ccncc6)C(=O)C(C)(C)[C@@H]5CC[C@]43C)[C@@H]12` the growth was 94.4% (inactive).
`Fc1ccccc1-c1nc(-c2nc3cc(Cl)c(Cl)cc3[nH]2)c2ccccn12` was tested, and the growth was 62.2% (inactive).
`O=[N+]([O-])c1cc(Cl)c2[nH]c3c(Cl)cc([N+](=O)[O-])cc3c2c1` was tested, and the growth was 4.26% (active).
For `COc1cc(-c2nn(C(=O)NS(=O)(=O)c3ccccc3)cc2-c2ccncc2)ccc1Cl`, the growth was 78.2% (inactive).
For `COc1cc(NCCCCCN)c2ncccc2c1`, the growth was 108% (inactive).
`NC(=N\N=C/c1ccc(O)cc1)/C(N)=N\N=C/c1ccc(O)cc1` was tested, and the growth was 33.1% (inactive).
In the case of `Cn1c(=O)c2[nH]c(C3CC=CCC3)nc2n(C)c1=O` (stereo not drawn), the growth is reported as 87.6% (inactive).
For `O=C(/C=C/c1ccccc1)c1cccc(O)c1`, the growth was 103% (inactive).
With `C=C[C@@H]1C[C@H](O)Cc2cc(F)ccc2N1` the growth was 97.2% (inactive).
In the case of `O=C(O)Cc1cccc(=O)c(O)c1C(=O)O`, the growth is reported as 95.7% (inactive).
In the case of `O=C(O)COc1ccc(-c2cssc2=S)cc1`, the growth is reported as 104% (inactive).
With `c1ccc(-c2nnc(-c3ccccn3)s2)nc1` the growth was 93.8% (inactive).
In the case of `CC(C)CC1NC(C)(C)CO1` (stereo not drawn), the growth is reported as 94.4% (inactive).
In the case of `CC(C)(C)N1CCC1C(N)=O` (stereo not drawn), the growth is reported as 95.3% (inactive).
For `COc1ccc(-c2cnnn2-c2nonc2-n2cccc2)cc1OC`, the growth was 61.2% (inactive).
`O=C(O)C1CCCCN1c1nc(Cl)nc(Cl)n1` (stereo not drawn) was tested, and the growth was 99.3% (inactive).
`CCCCN(CCCC)C(=N)c1ccnc2ccccc12` was tested, and the growth was 105% (inactive).
`O=S(=O)(NCCNc1nccc(-c2c(-c3cccc(O)c3)nc3sccn23)n1)c1ccc(F)cc1` was tested, and the growth was 65.7% (inactive).
With `COc1cc(-c2nn(-c3cccc(NC(=O)c4cccc(C(F)(F)F)c4)c3)cc2-c2ccncc2)ccc1Cl` the growth was 4.39% (active).
In the case of `Cc1ccc(Cc2c(C=O)nc(N)[nH]c2=O)c2ccccc12`, the growth is reported as 88.8% (inactive).
In the case of `Cn1cnc2c(N3CCN(C(=O)OCc4ccc5c(Cl)cc(Cl)c(O)c5n4)CC3)nc(Cl)nc21`, the growth is reported as 54.8% (inactive).
For `COc1ccc(-c2c(N)n[nH]c2-c2cc(OC)c3c(c2)OCCO3)cc1`, the growth was 66.9% (inactive).
For `CCOC(=O)c1ccc2c(c1)c1c(C)c3cccnc3c(C)c1n2C`, the growth was 58.3% (inactive).
`Cc1nc2ncccc2nc1Nc1ccc(S(=O)(=O)Nc2ccccn2)cc1` was tested, and the growth was 88.1% (inactive).
For `COc1ccc(C2=C(c3cc(OC)c(OC)c(OC)c3)C(=O)CC2)cc1`, the growth was 38.3% (inactive).
